Records with an inconclusive call do not appear. Calls of active or inactive are those of the source. Calls come from the whole dose curve.
Assay: qHTS assay to identify small molecule agonists of the AP-1 signaling pathway - cell viability counter screen (AID 1159525); note: nearly all actives have a fitted effect of over 55% in size
Conditions: ME-180 (cervical carcinoma) AP-1-bla cells viability, ATP luminescence, 5 h; series mostly up to 76.8 µM; viability change, negative = cytotoxic: at the top concentration
Description: National Center for Advancing Translational Sciences [NCATS]
NIH Chemical Genomics Center [NCGC]
U.S. Environmental Protection Agency [EPA]
National Institutes of Environmental Health Sciences [NIEHS]
National Toxicology Program [NTP]
U.S. Food and Drug Administration [FDA]
Activator protein-1 (AP-1), a transcription factor, plays an important role in tumor genesis by regulating genes involved in cell proliferation, differentiation, apoptosis, and angiogenesis. AP-1 activity is induced by a complex network of signaling pathways that involves extracellular signals, such as growth factors. The AP-1 protein complex formed from c-Fos and c-Jun binding to the AP-1 response element results in transcriptional activation of genes containing such elements within their promoter.
Low molecular weight molecules have been discovered and developed to modulate various components of these signaling pathways, for example, MAP kinase inhibitors. However, many points of pathway modulation remain untested due to the lack of chemical probes making this signaling locus of general interest.
Using a beta-lactamase reporter-gene under control of the AP-1 response element, a cell-based assay [CellSensor(TM) AP-1-bla ME-180 developed by Invitrogen Corp.] was used to measure EGF-induced signaling. The Tox21 10K library compounds were measured for their ability to positively modulate the action of EC50 EGF on reporter gene activity. Compounds were screened in a 15-pt titration series in 1536-well format. The cytotoxicity of the Tox21 compound library against this cell line was tested in parallel by measuring the intra cellular ATP content in the same wells.
Tox21 Assay Protocol Summary:
2500 cells/5uL in Opti-MEM medium containing 0.5% dialyzed FBS, 0.1 mM NEAA, 1 mM sodium pyruvate and 10 mM HEPES was dispensed into 1536-well black wall/clear bottom plates using a Multidrop dispenser and cells were cultured at 37 degrees Celsius overnight. Next day 23 nL of compounds dissolved in DMSO, positive controls or DMSO were delivered to each well using a pin tool. The plates were incubated at 37 degrees Celsius for 5 hours. 1 uL of LiveBLAzerTM B/G FRET substrate (Solution A+B+C+D) was added to each well using a Flying Reagent Dispenser. After incubated at room temperature for 2.5 hours the plates were measured on an EnVision plate reader at Excitation 405nm, Emission1=460nm and Emission 2=530nm. The %Activity was determined from the ratio of 460nm/530nm.
After the plates were read for Beta-Lactamase assay on Envision; 3 ul Cell Titer Glo (Promega) was added to measure the cytotoxicity and the plates were then incubated at RT in dark for 30 min. The luminescence was read on ViewLux (Perkin Elmer, Shelton, CT) using 6 sec exposure. ViewLux data was expressed as relative luminescence units.
For primary data analysis, raw plate reads for each titration point were first normalized relative to […] EGF control (100%) and DMSO only wells (basal, 0%).
For primary data analysis for viability assay, raw plate reads for each titration point were first normalized Tetra n-octyl ammonium bromide control (-100%) and DMSO (control, 100%).

SMILES	viability change, negative = cytotoxic
CCC(CO)(CO)CO	0.219% (inactive)
CC(C)(C)NCC(O)COc1cccc2c1C[C@H](O)[C@H](O)C2 (stereo not given in full)	16.5% [at 35.3 µM] (inactive)
Cc1ccccc1S(N)(=O)=O	-6.74% (inactive)
CC(=O)C(C)=O	-7.83% (inactive)
O=C(O)CN1C(=O)c2cccc3cccc(c23)C1=O	2.4% [at 35.3 µM] (inactive)
O=S(=O)(Cl)c1c(Cl)cccc1Cl	3.52% (inactive)
COC(=O)c1sccc1S(N)(=O)=O	7.42% (inactive)
COC(=O)C1=C(C)NC(C)=C(C(=O)OC(C)(C)CN(C)CCC(c2ccccc2)c2ccccc2)C1c1cccc([N+](=O)[O-])c1 (stereo not given)	16.1% [at 35.3 µM] (inactive)
O=C1OC(=O)c2c(Br)c(Br)c(Br)c(Br)c21	0.192% (inactive)
CCN(CC)C(=O)N1CCN(C)CC1	-0.261% [at 35.3 µM] (inactive)
CCN(CC)CCOc1ccccc1C(=O)CCc1ccccc1	-4.15% [at 35.3 µM] (inactive)
CC1=C2[C@@H]([C@H](C)CC[C@H]2/C=C(\C)C(=O)O)[C@H](O)C1	2.25% (inactive)
CCCCCCCCCCCCCCCCCC(=O)OCC(CC)CCCC (stereo not given)	1.98% (inactive)
CCCCCCC(CO)CCCC (stereo not given)	-2.83% (inactive)
CC1=CC[C@@H]2C[C@H]1C2(C)C	0.876% [at 15.8 µM] (inactive)
CSSc1ccoc1C	-0.396% (inactive)
O=C1OC[C@H](Cc2cccc(O)c2)[C@H]1Cc1cccc(O)c1	3.29% [at 35.3 µM] (inactive)
Nc1ccn([C@H]2CS[C@@H](CO)O2)c(=O)n1	7% (inactive)
CN1CCCN(C(c2ccccc2)c2ccc(Cl)cc2)CC1 (stereo not given)	-12.2% [at 35.3 µM] (inactive)
CCCCCc1ccco1	3.82% [at 35.3 µM] (inactive)

SMILES	viability change, negative = cytotoxic
CC[C@H]1OC(=O)[C@H](C)[C@@H](O[C@H]2C[C@@](C)(OC)[C@@H](O)[C@H](C)O2)[C@H](C)[C@@H](O[C@@H]2O[C@H](C)C[C@H](N(C)C)[C@H]2O)[C@](C)(O)C[C@@H](C)/C(=N\OCOCCOC)[C@H](C)[C@@H](O)[C@]1(C)O	2.3% [at 35.3 µM] (inactive)
CC1=CC[C@@]23C[C@@H]1C(C)(C)[C@@H]2CC[C@H]3C	0.862% (inactive)
[Cl][Nd]([Cl])[Cl]	-0.867% (inactive)
COC(C)(C)OC	1.42% (inactive)
CCO[Si](C)(CCCOCC1CO1)OCC (stereo not given)	-3.84% (inactive)
CC(O)Cn1cnc2c1c(=O)n(C)c(=O)n2C (stereo not given)	-5.29% [at 35.3 µM] (inactive)
CC(C)C(O)C(C)(C)CO (stereo not given)	4.68% (inactive)
Cc1cccc2sc(N)nc12	-21.2% (inactive)
CC12CC3CC(C)(C1)CC(N)(C3)C2	9.88% [at 35.3 µM] (inactive)
COC(=O)CC(C(C)=O)C(=O)OC (stereo not given)	-0.155% (inactive)
CCOCCC(=O)OCC	-4.87% (inactive)
CC(C)N(C)C	0.0204% (inactive)
O=C1CC[C@@H](C(=O)O)N1	9.32% [at 35.3 µM] (inactive)
COc1cc(S(=O)(=O)Nc2ccccc2)c(OC)cc1N	3.04% (inactive)
CC(=O)OCC(C)C	5.19% (inactive)
CC/C=C\C/C=C\C/C=C\CCCCCCCC(=O)OCC	5.61% (inactive)
CCCC(=O)OC(=O)CCC	8.87% (inactive)
C1=CCC2CC=CC2C1 (stereo not given)	-5.17% (inactive)
Cc1cc([N+](=O)[O-])ccc1N	1.08% (inactive)
Cc1cc(CCC(=O)OCCOCCOCCOC(=O)CCc2cc(C)c(O)c(C(C)(C)C)c2)cc(C(C)(C)C)c1O	0.886% (inactive)
